Rows were chosen to be rich in hits. Some 4.1% of all compounds tested hit in one or more screens of this group.
TRPM1 prom inh – inhibitors of MITF-dependent TRPM1 promoter reporter, primary screen, cell-based, SK-MEL-5, single point, luciferase | hit rate 0.83% among 330,000 | inhibition, % at 12.5 µM | SK-MEL-5 TRPM1 promoter luciferase, 24 h;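 active means mean inhibition across replicates of 60% or more, whatever share of single replicates reaches that level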
LMP1 NFkB inh – EBV LMP1-driven NF-kappaB luciferase reporter inhibitors, primary screen, cell-based, luminescence, single point. hit rate 0.69% among 350,000. inhibition, % at 12.5 µM. LMP1-induced NF-kappaB luciferase reporter cells; in the data active means inhibition above about 41%
TWEAK Fn14 block – inhibitors of TWEAK-Fn14 signaling, primary screen, luciferase reporter cells, uHTS; TWEAK-stimulated Fn14 reporter cells, luciferase luminescence, 8 h; inhibition, % at 10 µM; hit rate 2% among 360,000; in the data active means inhibition above about 50%
Peg3 prom inh – Peg3 promoter-driven luciferase inhibitors, primary screen, cell-based, HeLa, luciferase luminescence; HeLa PEG-Prom luciferase reporter, overnight; AID 588405, 2011; hit rate 1.7% among 360,000; inhibition, % at 20 µM;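 active means inhibition of at least 50% at 20 µM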
TROY signal inh – inhibitors of TROY-driven NF-kB signaling, primary screen, Q293 LMP1-TROYcd cells, NF-kB luciferase, uHTS. Q293 LMP1-TROYcd NF-kB luciferase reporter, 4 h. inhibition, % at 10 µM. hit rate 0.98% among 360,000. AID 1347056, 2019;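 active means compounds whose plate-normalised and pattern-corrected inhibition of the luciferase reporter signal at the single screening dose is 50% or more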
Shn3 inh set2 – reduction of Shn3 3'UTR firefly luciferase signal, primary screen, Schnurri-3 inhibitor project, cell-based, Clone20 osteoblasts, set 2; Clone20 osteoblast Shn3 3'UTR firefly luciferase, 24 h; inhibition, % at 12.5 µM; hit rate 0.52% among 360,000; AID 588674, 2011;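 active means mean inhibition of at least 75% with every replicate also reaching 75%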
Numbers stand for hits.

What do the screens show for `COc1cc(-c2ccc3oc(-c4cccc(C)c4)c(C#CC4(O)CCCCC4)c3c2)cc(OC)c1OC`?
TRPM1 prom inh: inactive; LMP1 NFkB inh: inactive; TWEAK Fn14 block: inactive; Peg3 prom inh: inactive; TROY signal inh: inactive; Shn3 inh set2: inactive

Results for COc1ccc(Cl)cc1C(Nc1cccnc1)c1ccc2cccnc2c1O (centres undefined) ?
TRPM1 prom inh: inactive; LMP1 NFkB inh: inactive; TWEAK Fn14 block: inactive; Peg3 prom inh: inactive; TROY signal inh: inactive; Shn3 inh set2: inactive

What do the screens show for `CC(C)NC(=O)C1CCN(C(=O)N(C)C)CC1`?
TRPM1 prom inh: inactive; LMP1 NFkB inh: inactive; TWEAK Fn14 block: 51; Peg3 prom inh: inactive; TROY signal inh: inactive; Shn3 inh set2: inactive

Results for O=C(O)CCC(=O)Nc1cccc(-c2csc(-c3ccccc3)n2)c1 ?
TRPM1 prom inh: inactive; LMP1 NFkB inh: inactive; TWEAK Fn14 block: 57; Peg3 prom inh: inactive; TROY signal inh: inactive; Shn3 inh set2: inactive

How did CC[C@@H](C)[C@H](CNC)NC[C@@H](Cc1cccc2ccccc12)NCCc1cccc(C(F)(F)F)c1 do in these assays?
TRPM1 prom inh: 98; LMP1 NFkB inh: inactive; TWEAK Fn14 block: inactive; Peg3 prom inh: 103; TROY signal inh: inactive; Shn3 inh set2: 97

How did Cc1ccn2c(NC3CCCC3)c(-c3ccncc3)nc2c1 do in these assays?
TRPM1 prom inh: inactive; LMP1 NFkB inh: inactive; TWEAK Fn14 block: inactive; Peg3 prom inh: inactive; TROY signal inh: inactive; Shn3 inh set2: inactive

What do the screens show for `Cc1[nH]c2ccccc2c1C(=O)NS(=O)(=O)Nc1ccc(Cl)cc1`?
TRPM1 prom inh: inactive; LMP1 NFkB inh: inactive; TWEAK Fn14 block: inactive; Peg3 prom inh: inactive; TROY signal inh: inactive; Shn3 inh set2: inactive

How did O=C(O)c1ccccc1-c1ccc(/C=c2\sc3nc4cc(Br)cnc4n3c2=O)o1 do in these assays?
TRPM1 prom inh: inactive; LMP1 NFkB inh: inactive; TWEAK Fn14 block: 75; Peg3 prom inh: inactive; TROY signal inh: inactive; Shn3 inh set2: inactive

How did COc1ccc(/C=N/Nc2cc(C)nc3ccccc23)cc1 do in these assays?
TRPM1 prom inh: 78.0; LMP1 NFkB inh: inactive; TWEAK Fn14 block: inactive; Peg3 prom inh: 103.0; TROY signal inh: inactive; Shn3 inh set2: inactive

Results for CC(C)N1CC2(CC(c3ccccc3F)=NO2)CN1C(=O)c1ccco1 (centres undefined) ?
LMP1 NFkB inh: inactive; TWEAK Fn14 block: inactive; Peg3 prom inh: inactive; TROY signal inh: inactive; Shn3 inh set2: inactive

How did CCN(CC)S(=O)(=O)c1cccc(C(=O)/C=C2/N(C)c3ccccc3C2(C)C)c1 do in these assays?
TRPM1 prom inh: inactive; LMP1 NFkB inh: inactive; TWEAK Fn14 block: 61; Peg3 prom inh: inactive; TROY signal inh: inactive; Shn3 inh set2: inactive

Results for O=C(c1ccccc1)N1CCN(c2ncnc3sc4c(c23)CCC4)CC1 ?
TRPM1 prom inh: inactive; LMP1 NFkB inh: inactive; TWEAK Fn14 block: inactive; Peg3 prom inh: inactive; TROY signal inh: inactive; Shn3 inh set2: 85.1

What do the screens show for `COc1cc(C(=O)N(C(C)C)C2CCCCC2)cc(OC)c1OC`?
LMP1 NFkB inh: inactive; TWEAK Fn14 block: inactive; Peg3 prom inh: inactive; TROY signal inh: inactive; Shn3 inh set2: inactive

How did Oc1cccc(CN2CCOCC2)c1O do in these assays?
TRPM1 prom inh: inactive; LMP1 NFkB inh: inactive; TWEAK Fn14 block: inactive; Peg3 prom inh: inactive; TROY signal inh: inactive; Shn3 inh set2: inactive

What do the screens show for `C[C@@H]1CN([C@@H](C)CO)C(=O)c2cc(NC(=O)Nc3ccccc3)ccc2O[C@H]1CN(C)C(=O)Nc1cccc2ccccc12`?
TRPM1 prom inh: inactive; LMP1 NFkB inh: 58; TWEAK Fn14 block: inactive; Peg3 prom inh: inactive; TROY signal inh: 52; Shn3 inh set2: inactive

Results for COc1cc(OC)cc(-c2c(C#Cc3ccsc3)c3cc(-c4cccc5[nH]cc(C=O)c45)ccc3n2C)c1 ?
TRPM1 prom inh: inactive; LMP1 NFkB inh: inactive; TWEAK Fn14 block: inactive; Peg3 prom inh: 54; TROY signal inh: inactive; Shn3 inh set2: inactive

How did C=CCn1c(C)cc(C(=O)CSc2nc3ccccc3[nH]2)c1C do in these assays?
TRPM1 prom inh: inactive; LMP1 NFkB inh: inactive; TWEAK Fn14 block: 80; Peg3 prom inh: inactive; TROY signal inh: inactive; Shn3 inh set2: inactive

How did Cc1ccc(N(C)C(=O)C2CCCN2S(=O)(=O)c2ccc3c(c2)n(C)c(=O)c(=O)n3C)cc1 (centres undefined) do in these assays?
TRPM1 prom inh: inactive; LMP1 NFkB inh: inactive; TWEAK Fn14 block: 66; Peg3 prom inh: inactive; TROY signal inh: inactive; Shn3 inh set2: inactive

What do the screens show for `O=C1CCN(CCCN2CCC(=O)N(Cc3ccccc3)C2=S)C(=S)N1Cc1ccccc1`?
LMP1 NFkB inh: inactive; TWEAK Fn14 block: inactive; Peg3 prom inh: inactive; TROY signal inh: inactive; Shn3 inh set2: inactive

How did O=C(c1cc(-c2ccc(Cl)cc2Cl)on1)N1CCCC1 do in these assays?
TRPM1 prom inh: inactive; LMP1 NFkB inh: inactive; TWEAK Fn14 block: 69.8; Peg3 prom inh: inactive; TROY signal inh: inactive; Shn3 inh set2: inactive

What do the screens show for `CCCCCN(C(=O)CCC(=O)OCC(=O)Nc1ccc(C)cc1F)c1c(N)n(CCCC)c(=O)[nH]c1=O`?
TRPM1 prom inh: inactive; LMP1 NFkB inh: inactive; TWEAK Fn14 block: inactive; Peg3 prom inh: inactive; TROY signal inh: inactive; Shn3 inh set2: inactive

How did Cc1ccsc1C(=O)N/N=C/c1ccc2c(c1)OCO2 do in these assays?
TRPM1 prom inh: inactive; LMP1 NFkB inh: inactive; TWEAK Fn14 block: 55; Peg3 prom inh: inactive; TROY signal inh: inactive; Shn3 inh set2: inactive

What do the screens show for `Cc1ccc(-n2nnnc2C(Cl)(Cl)c2nnnn2-c2ccc(C)cc2)cc1`?
TRPM1 prom inh: inactive; LMP1 NFkB inh: inactive; TWEAK Fn14 block: inactive; Peg3 prom inh: inactive; TROY signal inh: 60; Shn3 inh set2: inactive

Results for CCN(C(=O)c1cc(OC)c(OC)c(OC)c1)C1CCCCC1 ?
LMP1 NFkB inh: 48; TWEAK Fn14 block: inactive; Peg3 prom inh: inactive; TROY signal inh: inactive; Shn3 inh set2: inactive

Results for COc1ccc2c(c1)-c1c(ssc1=S)C(C)(C)N2S(=O)(=O)c1ccc(C)cc1 ?
TRPM1 prom inh: inactive; LMP1 NFkB inh: inactive; TWEAK Fn14 block: inactive; Peg3 prom inh: inactive; TROY signal inh: inactive; Shn3 inh set2: inactive

Results for C/C(=N\Nc1cc(N2CCOCC2)ncn1)c1ccccc1 ?
TRPM1 prom inh: inactive; LMP1 NFkB inh: inactive; TWEAK Fn14 block: inactive; Peg3 prom inh: inactive; TROY signal inh: inactive; Shn3 inh set2: inactive

What do the screens show for `O=C(Nc1ccc2c(c1)OCCO2)c1ccco1`?
TRPM1 prom inh: inactive; LMP1 NFkB inh: inactive; TWEAK Fn14 block: 61; Peg3 prom inh: inactive; TROY signal inh: inactive; Shn3 inh set2: inactive

What do the screens show for `CC1=NN(c2ccc(C)c(C)c2)C(=O)/C1=C\C=C\c1ccc([N+](=O)[O-])o1`?
TRPM1 prom inh: 84; LMP1 NFkB inh: inactive; TWEAK Fn14 block: 86; Peg3 prom inh: 88; TROY signal inh: inactive; Shn3 inh set2: 95
